Records with an inconclusive call do not appear. Where a call stands in place of a potency, no number is given. Activity calls are given as the source filed them. Calls come from the whole dose curve.
The compounds below were run against Acetylcholinesterase (Homo sapiens) (UniProt P22303) (assay: Acetylcholinesterase (AChE) small molecule antagonists: fluorescence cell-based qHTS assay (AID 1347398; note: nearly all actives have a fitted effect of over 50% in size)). Conditions: SH-SY5Y cells; Potency: AChE activity; series mostly up to 115 µM.
Acetylcholinesterase (Homo sapiens), sequence (P22303 whole entry, looked up): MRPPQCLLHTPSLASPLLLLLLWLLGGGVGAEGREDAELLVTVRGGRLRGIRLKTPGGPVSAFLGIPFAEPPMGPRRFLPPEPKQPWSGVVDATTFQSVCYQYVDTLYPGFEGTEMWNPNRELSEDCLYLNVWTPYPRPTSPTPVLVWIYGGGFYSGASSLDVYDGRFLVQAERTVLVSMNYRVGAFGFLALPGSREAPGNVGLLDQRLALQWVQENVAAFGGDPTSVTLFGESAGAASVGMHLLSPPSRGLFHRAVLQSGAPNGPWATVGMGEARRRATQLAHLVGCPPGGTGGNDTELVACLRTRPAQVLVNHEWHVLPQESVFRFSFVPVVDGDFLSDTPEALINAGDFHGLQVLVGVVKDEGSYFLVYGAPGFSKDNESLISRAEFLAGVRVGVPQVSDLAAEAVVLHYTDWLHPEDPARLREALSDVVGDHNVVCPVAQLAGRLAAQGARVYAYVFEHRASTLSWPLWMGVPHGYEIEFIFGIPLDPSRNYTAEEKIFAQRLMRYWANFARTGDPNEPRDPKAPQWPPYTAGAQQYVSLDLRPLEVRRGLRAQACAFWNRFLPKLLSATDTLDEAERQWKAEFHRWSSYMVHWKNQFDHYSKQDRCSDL
Source text: National Center for Advancing Translational Sciences [NCATS]
Division of Preclinical Innovation [DPI]
U.S. Environmental Protection Agency [EPA]
National Institutes of Environmental Health Sciences [NIEHS]
National Toxicology Program [NTP]
U.S. Food and Drug Administration [FDA]
Acetylcholinesterase (AChE) is the primary cholinesterase in the body that hydrolyzes a key neurotransmitter, acetylcholine. Inhibition of AChE activity can lead to neurotoxicity. Known inhibitors of AChE include organophosphorous pesticides (OP), chemical warfare agents, drugs, and various phytochemicals.
A homogenous cell-based assay using Amplitetrade mark Fluorimetric Acetylcholinesterase Assay Kit *Green Fluorescence* (AAT Bioquest, Sunnyvale, CA) was used to evaluate the chemicals in the Tox21 10K library that inhibit AChE activity. The assay uses Thiolite Green to quantify the thiocholine produced from the hydrolysis of acetylthiocholine by AChE from the SH-SY5Y cells. AChE can hydrolyze acetylthiocholine to create thiocholine. Thiolite Green is fluorescent when reacting with thiocholine. It has spectral properties similar to those of fluorescein. The fluorescence intensity of Thiolite Green is used to measure AChE activity. Its signal can be easily read by a fluorescence microplate reader at Ex/Em = 490/520 nm.
Tox21 Assay Protocol Summary:
For cell-based AChE assay, 2,000 SH-SY5Y cells in 4 uL/well were dispensed into black, clear-bottom 1536-well plates using a Multidrop Combi (Thermo Scientific) dispenser. The assay plates were incubated overnight at 37 C to allow cells to attach to the wells, followed by the transfer of 23 nL compound or DMSO (vehicle control) by a Pintool station (Wako Automation, CA). The plates were incubated for 30 min at 37 C and 5% CO2, followed by the addition of 4 uL of detection cocktail solution (ThioliteGreen, acetylthiocholine) into each well using Flying Reagent Dispenser (Beckman Coulter, CA) and then following 40 min incubation at room temperature. Fluorescent intensity (Ex/Em = 490/520 nm) was measured using an Envision plate reader (PerkinElmer, MA).
In the case of `O=[N+]([O-])c1cccc2c([N+](=O)[O-])cccc12`, the Potency is reported as “inactive”.
`C(CCOCC1CO1)COCC1CO1` (stereo not given) was tested, and the Potency was “inactive”.
`COC(=O)C1=CCCN(C)C1` was tested, and the Potency was “inactive”.
For `COP(=S)(OC)Oc1c(Cl)cc(C)cc1Cl`, the Potency was “inactive”.
In the case of `CC(C)CC#N`, the Potency is reported as “inactive”.
`CC(=O)CCc1ccc2c(c1)OCO2` was tested, and the Potency was “inactive”.
For `ClC(Cl)C(Cl)Cl`, the Potency was “inactive”.
With `CC(C(O)c1ccccc1)N(C)C/C=C/c1ccccc1` (stereo not given) the Potency was “inactive”.
`[Cl][Sn]([Cl])([Cl])[Cl]` was tested, and the Potency was “inactive”.
`CCCCOC(=O)[C@@H](C)Oc1ccc(Oc2ccc(C#N)cc2F)cc1` was tested, and the Potency was “inactive”.
For `C=C(C)CN(CC)c1c([N+](=O)[O-])cc(C(F)(F)F)cc1[N+](=O)[O-]`, the Potency was “inactive”.
With `CCOP(=O)(OCC)OP(=O)(OCC)OCC` the Potency was “inactive”.
`C#CCN1C(=O)COc2cc(F)c(N3C(=O)C4=C(CCCC4)C3=O)cc21` was tested, and the Potency was “inactive”.
`CC(COc1ccc(Oc2ccccc2)cc1)Oc1ccccn1` (stereo not given) was tested, and the Potency was “inactive”.
With `CN1CCC(O)(c2ccc(F)cc2)C(C(=O)c2ccc(F)cc2)C1` (stereo not given) the Potency was “inactive”.
With `NC(=O)c1cc([N+](=O)[O-])cc([N+](=O)[O-])c1` the Potency was “inactive”.
In the case of `O=P(O)(Oc1ccccc1)Oc1ccccc1`, the Potency is reported as “inactive”.
With `O=C1OC(=O)C2C1C1(Cl)C(Cl)=C(Cl)C2(Cl)C1(Cl)Cl` (stereo not given) the Potency was “inactive”.
In the case of `CNC(=O)Oc1ccccc1C1OCCO1`, the Potency is reported as “inactive”.
With `N#Cc1c(Cl)cccc1Cl` the Potency was “inactive”.
`CCOP(=S)(OCC)Oc1cc(-c2ccccc2)on1` was tested, and the Potency was 44.8 µM (active).
With `CCCSC(=O)Cl` the Potency was “inactive”.
In the case of `CC1(C)CON(Cc2ccccc2Cl)C1=O`, the Potency is reported as “inactive”.
`CCNc1nc(NC(C)C)nc(OC)n1` was tested, and the Potency was “inactive”.
`CC1=C(C(=O)Nc2ccccc2)S(=O)(=O)CCO1` was tested, and the Potency was “inactive”.
For `O=C(O)C(Br)CBr` (stereo not given), the Potency was “inactive”.
`O=C1CN2CCOC2(c2ccccc2Cl)c2cc(Cl)ccc2N1` (stereo not given) was tested, and the Potency was “inactive”.
In the case of `CCCSC(=O)N(CCC)CCC`, the Potency is reported as “inactive”.
In the case of `N#CC(CCc1ccc(Cl)cc1)(Cn1cncn1)c1ccccc1` (stereo not given), the Potency is reported as “inactive”.
For `CCOC(=O)NC(=S)Nc1ccccc1NC(=S)NC(=O)OCC`, the Potency was “inactive”.
With `COc1cccc2c1cc([N+](=O)[O-])c1c(C(=O)O)cc3c(c12)OCO3` the Potency was “inactive”.
`O=C(Nc1ccccc1)c1ccccc1I` was tested, and the Potency was “inactive”.
For `CC1CCC(=O)O1` (stereo not given), the Potency was “inactive”.
With `CCCSP(=S)(OCC)Oc1ccc(Cl)cc1Cl` (stereo not given) the Potency was “inactive”.
`O=NN1CCCCC1` was tested, and the Potency was “inactive”.
For `O=C(Nc1ccccc1)N(Cc1ccc(Cl)cc1)C1CCCC1`, the Potency was “inactive”.
For `O=c1oc2ccccc2c(O)c1C1CCCc2ccccc21` (stereo not given), the Potency was “inactive”.
In the case of `O=C1CN=C(c2ccccc2)c2cc([N+](=O)[O-])ccc2N1`, the Potency is reported as “inactive”.
`CC(=O)[C@H]1CC[C@H]2[C@@H]3CC[C@H]4C[C@H](O)CC[C@]4(C)[C@H]3C(=O)C[C@]12C` was tested, and the Potency was “inactive”.
With `O=C(CCCN1CCC(n2c(=O)[nH]c3ccccc32)CC1)c1ccc(F)cc1` the Potency was “inactive”.
Potency is the fitted concentration of half-maximal effect.
